These results are taken from PubChem BioAssay (EPA / NIEHS).

Inconclusive results are not listed. Active and inactive are the calls of the source. Rule for the calls: active = hit-call score of the fitted dose curve at least 0.9, where 1 is the maximum; inconclusive = response in the unintended direction; inactive = score below 0.9.

Experiment [1] concerns the target human Peripheral-type Benzodiazepine Receptor (PBR), TSPO (gene 706) (UniProt P30536). In words: NVS_MP_hPBR: NovaScreen (NVS) Membrane Protein Assay for human Peripheral-type Benzodiazepine Receptor (PBR) (AID 2283331).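 Note: hits reduce radioligand binding relative to DMSO baseline.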 In a few lines:
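Human colonic cell membranes were incubated with test chemical for 1 hour; radioligand binding was measured by filter-based scintillation counting. Primary screen ran in duplicate at 25 uM, with actives followed in concentration series; loss of signal versus DMSO baseline.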

Experiment [2] addresses bovine Estrogen Receptor (ER), ESR1 (gene 407238) (UniProt P49884). In words: NVS_NR_bER: NovaScreen (NVS) Nuclear Receptor Binding Assay for bovine Estrogen Receptor (ER) (AID 2283345).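 Note: actives lower the bound radioligand count which means they displace the ER ligand.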 In a few lines: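 Displacement of a radioligand from estrogen receptor in bovine uterine membrane preparations; scintillation signal taken at 18 hours, DMSO as baseline. Single-concentration duplicates (25 uM) preceded concentration-response follow-up of actives.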

For experiment [3], the target named is Estrogen receptor (Homo sapiens) (UniProt P03372). In words: NVS_NR_hER: NovaScreen (NVS) Nuclear Receptor Binding Assay for human Estrogen Receptor (ER) (AID 2283348). In a few lines:
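Cell-free radioligand binding with protein extracted from MCF7 cells; scintillation counting 18 hours after dosing. Loss of signal versus DMSO baseline read as displacement; primary single-concentration screen at 25 uM in duplicate, actives retested in concentration series.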

For experiment [4] the target is unchanged. In words: OT_ER_ERaERa_1440: Odyssey Thera (OT) 24-hour HEK293T Protein-Complementation Assay for Estrogen Receptor-alpha/-alpha Homodimer (AID 2283349).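 Note: hits raise fluorescence above DMSO for agonists and antagonists alike.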 In a few lines:
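Readout is the rise in mean fluorescence from reporter fragment complementation when ERα LBD (aa 310-547) units dimerize in HEK293T cells. Measured 24 h after dosing and analysed as increase over DMSO control.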

Experiment [5] shares this target. In words: OT_ER_ERaERa_0480: Odyssey Thera (OT) 8-hour HEK293T Protein-Complementation Assay for Estrogen Receptor-alpha/-alpha Homodimer (AID 2283351).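 Note: rise in fluorescence from reassembled reporter fragments on ERα LBD homodimer in nucleus or whole cell.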 In a few lines:
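HEK293T cells stably expressing the human ERα ligand-binding domain (aa 310-547) as a homodimer PCA were dosed with compound for 8 h. Gain of fluorescence intensity versus DMSO vehicle was read by laser scanning cytometry.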

The nature of experiment [6]: NVS_IC_rCaBTZCHL: NovaScreen (NVS) Ion Channel Assay for Calcium Channel, Type L, Benzothiazepine Site (CaBTZCHL) (AID 2283337). In a few lines:
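Radioligand binding to the benzothiazepine site of L-type Ca channels in rat cortical membranes (cell-free), 1.5 h after dosing; filter-based scintillation counting. Loss of signal relative to DMSO baseline; primary single-concentration screen at 25 uM, actives then run in concentration series.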

For experiment [7], the target named is bovine Gamma-Aminobutyric Acid Type A Receptor Agonist (GABAR Agonist), GABRA1 (gene 780973) (UniProt P08219). In words: NVS_LGIC_bGABAR_Agonist: NovaScreen (NVS) Ligand-Gated Ion Channel Assay for bovine Gamma-Aminobutyric Acid Type A Receptor Agonist (GABAR Agonist) (AID 2283338). In a few lines:
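Radioligand binding to bovine cerebellar membranes in agonist format, read by filter-based scintillation counting after 1 h. Primary screen in duplicate at 25 uM, with actives followed in concentration series. Gain of signal versus DMSO.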

In experiment [8] the target is rat Glutamate, MK-801 Agonist Site (GluNMDA_MK801), Grin1 (gene 24408) (UniProt P35439). In words: NVS_LGIC_rGluNMDA_MK801_Agonist: NovaScreen (NVS) Ligand-Gated Ion Channel Assay for rat Glutamate, MK-801 Agonist Site (GluNMDA_MK801) (AID 2283340). In a few lines: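 Radioligand binding at MK-801 site in rat forebrain membranes, 1.5 h incubation, filter-based scintillation counting. Initially 25 uM in duplicate; actives then run in concentration-response up to 50 uM, fitted for gain of signal versus DMSO.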

The test system of experiment [9] is guinea pig Histamine Receptor (H2), gene 100729734. In words: NVS_GPCR_gH2: NovaScreen (NVS) G Protein-Coupled Receptor Assay for guinea pig Histamine Receptor (H2) (AID 2283342). In a few lines:
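Radioligand displacement on guinea pig striatal membranes, 1 h after dosing, filter-based scintillation counting; loss of signal versus DMSO. Single-point screen at 25 uM in duplicate, then concentration-response up to 50 uM.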

The target in experiment [10] is T1, Estrogen receptor (Homo sapiens) + Estrogen receptor beta (Homo sapiens) (UniProt P03372+Q92731). In words: OT_ER_ERaERb_0480: Odyssey Thera (OT) 8-hour HEK293T Protein-Complementation Assay for Estrogen Receptor-alpha/-beta Heterodimer (AID 2283352). In a few lines:
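HEK293T protein-fragment complementation assay of ER-alpha/ER-beta LBD heterodimerisation, read 8 h after dosing. Mean nuclear/cytoplasmic fluorescence intensity measured by laser scanning cytometry; gain of signal fitted relative to DMSO.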

The target in experiment [11] is Androgen Receptor/SRC-1 Co-activator, AR (gene 367) (UniProt P10275). In words: OT_AR_ARSRC1_0960: Odyssey Thera (OT) 16-hour HEK293T Protein-Complementation Assay for Androgen Receptor/SRC-1 Co-activator (AID 2283353).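 Note: actives raise the signal above DMSO so potency reflects increased AR and SRC-1 complex.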 In a few lines:
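HEK293T cells stably expressing AR and SRC-1 fused to split Venus YFP fragments via (Gly4Ser)2 linkers were dosed for 16 h. Nuclear/cytoplasmic fluorescence ratio at 488 nm, ≥400 cells per image, fitted for gain of signal versus DMSO.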

For experiment [12], the target named is T1, Estrogen receptor (Homo sapiens) + Estrogen receptor beta (Homo sapiens). In words: OT_ER_ERaERb_1440: Odyssey Thera (OT) 24-hour HEK293T Protein-Complementation Assay for Estrogen Receptor-alpha/-beta Homodimer (AID 2283356).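 Note: heteromer of ER alpha and ER beta binding domains; hits raise reporter fluorescence and both agonists and antagonists give an increase.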 In a few lines: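 HEK293T stably expressing a PCA of ER alpha LBD (aa 310-547) and ER beta LBD (aa 263-489). After 24 h compound exposure, mean fluorescence intensity in nucleus (agonists) or nucleus and cytoplasm (antagonists) measured by laser scanning cytometry versus vehicle.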

In experiment [13] the target is Voltage-gated inwardly rectifying potassium channel KCNH2 (Homo sapiens) (UniProt Q12809). In words: NVS_IC_hKhERGCh: NovaScreen (NVS) Ion Channel Assay for human Potassium Channel ERG (KhERGCh) (AID 2283333). In a few lines: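 Cell-free radioligand competition binding on hERG protein extracted from CHO cells, read by filter-based scintillation counting 0.75 h after dosing. Primary screen at 25 uM in duplicate, actives followed in concentration series. Signal loss fitted versus DMSO.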

Experiment [14] has as its target human Androgen Receptor (AR), AR (gene 367) (UniProt P10275). In words: NVS_NR_hAR: NovaScreen (NVS) Nuclear Receptor Binding Assay for human Androgen Receptor (AR) (AID 2283332). In a few lines:
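Actives from a duplicate 25 uM single-point screen went on to concentration series. Read-out after 20 h was scintillation counting of displaced radioligand in LnCAP extract, with DMSO as baseline.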

Experiment [15] addresses chimpanzee Androgen Receptor (AR), AR (gene 747460) (UniProt O97775). In words: NVS_NR_cAR: NovaScreen (NVS) Nuclear Receptor Binding Assay for chimpanzee Androgen Receptor (AR) (AID 2283346).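 Note: radioligand displacement from AR measured by scintillation counting in a cell-free assay.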 In a few lines:
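Cell-free radioligand displacement using receptor protein extracted from Sf9/Sf21 cells; bound radioligand measured by scintillation counting 72 hours after chemical dosing. Loss of signal versus DMSO baseline indicates binding; primary screen single-concentration in duplicate at 25 uM, actives followed in concentration series.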

Experiment [16] addresses rat Mineralocorticoid Receptor (MR), Nr3c2 (gene 25672) (UniProt P22199). In words: NVS_NR_rMR: NovaScreen (NVS) Nuclear Receptor Binding Assay for rat Mineralocorticoid Receptor (MR) (AID 2283355). In a few lines:
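Cell-free radioligand binding to MR in adrenalectomized rat brain supernatant, scintillation counted 24 h after dosing. Loss of signal versus DMSO baseline marks displacement. Primary screen in duplicate at 25 uM; actives retested as concentration series.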

A further experiment has as its target PGR (gene 5241) (UniProt P06401). In words: NVS_NR_hPR: NovaScreen (NVS) Nuclear Receptor Binding Assay for human Progestron Receptor (PR) (AID 2283360). In a few lines: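 T47D-derived receptor preparation, cell-free, with tritiated or iodinated radioligand displacement measured by scintillation 18 h post-dosing. Single 25 uM duplicate screen, then concentration series; signal loss relative to DMSO.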

Sequence of human Peripheral-type Benzodiazepine Receptor (PBR), TSPO (gene 706) (P30536 whole entry, looked up): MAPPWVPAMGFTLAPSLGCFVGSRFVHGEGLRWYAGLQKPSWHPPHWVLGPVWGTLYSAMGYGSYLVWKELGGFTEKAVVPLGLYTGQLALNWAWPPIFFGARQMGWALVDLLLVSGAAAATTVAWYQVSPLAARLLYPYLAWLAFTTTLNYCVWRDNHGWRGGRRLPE
Sequence of Androgen Receptor/SRC-1 Co-activator, AR (gene 367) (P10275 whole entry, looked up, the tested form may be a part): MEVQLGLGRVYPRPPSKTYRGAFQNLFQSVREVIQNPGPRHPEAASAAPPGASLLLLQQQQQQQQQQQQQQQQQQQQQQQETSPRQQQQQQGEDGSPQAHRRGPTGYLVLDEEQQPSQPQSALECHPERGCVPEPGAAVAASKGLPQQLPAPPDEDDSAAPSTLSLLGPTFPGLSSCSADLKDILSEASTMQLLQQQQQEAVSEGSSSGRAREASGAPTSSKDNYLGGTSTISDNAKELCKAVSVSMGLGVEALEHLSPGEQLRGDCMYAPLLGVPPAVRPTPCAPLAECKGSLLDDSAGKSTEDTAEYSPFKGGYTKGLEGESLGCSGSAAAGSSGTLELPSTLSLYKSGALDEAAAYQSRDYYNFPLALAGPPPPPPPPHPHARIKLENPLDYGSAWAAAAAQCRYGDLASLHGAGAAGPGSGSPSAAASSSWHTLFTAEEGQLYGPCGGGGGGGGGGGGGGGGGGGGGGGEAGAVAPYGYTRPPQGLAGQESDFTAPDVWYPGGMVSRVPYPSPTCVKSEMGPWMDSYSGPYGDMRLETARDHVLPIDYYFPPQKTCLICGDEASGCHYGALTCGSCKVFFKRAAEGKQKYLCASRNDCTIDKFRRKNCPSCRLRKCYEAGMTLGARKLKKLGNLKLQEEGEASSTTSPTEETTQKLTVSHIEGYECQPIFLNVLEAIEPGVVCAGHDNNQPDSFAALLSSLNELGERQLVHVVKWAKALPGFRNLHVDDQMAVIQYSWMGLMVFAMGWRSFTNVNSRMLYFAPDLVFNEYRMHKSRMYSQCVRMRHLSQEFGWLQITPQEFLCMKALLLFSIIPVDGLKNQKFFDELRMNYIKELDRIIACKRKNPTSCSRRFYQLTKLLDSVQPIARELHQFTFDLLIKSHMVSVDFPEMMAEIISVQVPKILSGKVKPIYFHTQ
T1 sequence (P03372 whole entry, looked up, the tested form may be a part): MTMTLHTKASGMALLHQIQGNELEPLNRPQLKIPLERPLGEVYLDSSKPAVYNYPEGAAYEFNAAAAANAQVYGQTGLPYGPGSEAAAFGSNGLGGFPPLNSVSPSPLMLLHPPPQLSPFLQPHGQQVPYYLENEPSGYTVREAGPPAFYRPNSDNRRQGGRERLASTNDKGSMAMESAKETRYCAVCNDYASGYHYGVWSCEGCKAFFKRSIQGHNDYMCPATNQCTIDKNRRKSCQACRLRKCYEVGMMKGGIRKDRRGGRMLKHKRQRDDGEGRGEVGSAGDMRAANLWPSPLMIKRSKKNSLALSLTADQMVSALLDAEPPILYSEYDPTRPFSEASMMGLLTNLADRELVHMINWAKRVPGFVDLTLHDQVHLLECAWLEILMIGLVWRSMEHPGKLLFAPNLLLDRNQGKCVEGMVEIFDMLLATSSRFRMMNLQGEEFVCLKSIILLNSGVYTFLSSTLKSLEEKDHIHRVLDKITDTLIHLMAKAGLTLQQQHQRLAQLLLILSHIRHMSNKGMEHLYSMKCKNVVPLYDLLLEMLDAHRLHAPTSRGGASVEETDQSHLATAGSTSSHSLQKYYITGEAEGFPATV
T1 sequence (Q92731 whole entry, looked up, the tested form may be a part): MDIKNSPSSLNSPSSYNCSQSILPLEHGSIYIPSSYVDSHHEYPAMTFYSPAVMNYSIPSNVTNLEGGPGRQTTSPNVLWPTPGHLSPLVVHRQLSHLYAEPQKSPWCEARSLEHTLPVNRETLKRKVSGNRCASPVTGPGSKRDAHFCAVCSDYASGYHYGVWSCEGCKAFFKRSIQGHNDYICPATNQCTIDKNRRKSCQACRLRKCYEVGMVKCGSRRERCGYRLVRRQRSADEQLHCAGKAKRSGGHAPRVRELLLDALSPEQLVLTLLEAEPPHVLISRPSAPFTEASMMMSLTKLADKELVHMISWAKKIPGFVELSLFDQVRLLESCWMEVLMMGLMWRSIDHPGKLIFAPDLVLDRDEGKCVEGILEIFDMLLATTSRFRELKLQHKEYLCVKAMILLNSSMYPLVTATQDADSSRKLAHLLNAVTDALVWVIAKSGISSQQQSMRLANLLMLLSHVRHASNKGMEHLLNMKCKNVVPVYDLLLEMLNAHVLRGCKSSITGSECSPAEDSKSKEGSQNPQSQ
Sequence of Estrogen receptor (Homo sapiens) (P03372 whole entry, looked up): as the sequence (P03372 whole entry, looked up, the tested form may be a part) above
Sequence of bovine Estrogen Receptor (ER), ESR1 (gene 407238) (P49884 whole entry, looked up): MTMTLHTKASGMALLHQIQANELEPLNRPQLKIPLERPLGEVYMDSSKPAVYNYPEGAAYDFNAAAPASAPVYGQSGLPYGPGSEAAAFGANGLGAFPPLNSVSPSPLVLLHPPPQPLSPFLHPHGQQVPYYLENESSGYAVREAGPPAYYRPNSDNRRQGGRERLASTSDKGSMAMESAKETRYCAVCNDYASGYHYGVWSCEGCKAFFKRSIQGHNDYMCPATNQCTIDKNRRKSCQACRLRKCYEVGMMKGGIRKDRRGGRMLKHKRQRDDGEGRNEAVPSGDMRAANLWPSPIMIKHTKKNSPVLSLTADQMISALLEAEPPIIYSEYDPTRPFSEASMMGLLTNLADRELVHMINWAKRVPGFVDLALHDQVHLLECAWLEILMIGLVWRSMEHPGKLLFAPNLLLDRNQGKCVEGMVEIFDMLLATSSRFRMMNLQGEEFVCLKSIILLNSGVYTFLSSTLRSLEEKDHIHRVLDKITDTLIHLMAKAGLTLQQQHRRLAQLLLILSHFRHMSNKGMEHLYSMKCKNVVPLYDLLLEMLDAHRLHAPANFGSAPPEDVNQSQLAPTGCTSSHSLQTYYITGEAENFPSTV
Sequence of bovine Gamma-Aminobutyric Acid Type A Receptor Agonist (GABAR Agonist), GABRA1 (gene 780973) (P08219 whole entry, looked up): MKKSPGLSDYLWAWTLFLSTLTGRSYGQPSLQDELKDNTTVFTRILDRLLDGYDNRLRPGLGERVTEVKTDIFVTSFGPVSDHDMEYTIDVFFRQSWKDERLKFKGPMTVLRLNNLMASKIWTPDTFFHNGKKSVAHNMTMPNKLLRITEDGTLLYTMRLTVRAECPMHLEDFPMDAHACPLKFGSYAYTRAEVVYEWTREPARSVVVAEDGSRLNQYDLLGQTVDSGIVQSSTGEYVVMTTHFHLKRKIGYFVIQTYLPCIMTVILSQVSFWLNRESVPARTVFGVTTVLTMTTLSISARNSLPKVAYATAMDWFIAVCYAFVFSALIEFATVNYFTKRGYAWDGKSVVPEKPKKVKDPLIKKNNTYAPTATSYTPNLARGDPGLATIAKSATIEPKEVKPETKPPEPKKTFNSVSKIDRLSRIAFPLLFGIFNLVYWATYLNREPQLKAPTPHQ
Sequence of human Androgen Receptor (AR), AR (gene 367) (P10275 whole entry, looked up): as the sequence (P10275 whole entry, looked up, the tested form may be a part) above
Sequence of PGR (gene 5241) (P06401 whole entry, looked up): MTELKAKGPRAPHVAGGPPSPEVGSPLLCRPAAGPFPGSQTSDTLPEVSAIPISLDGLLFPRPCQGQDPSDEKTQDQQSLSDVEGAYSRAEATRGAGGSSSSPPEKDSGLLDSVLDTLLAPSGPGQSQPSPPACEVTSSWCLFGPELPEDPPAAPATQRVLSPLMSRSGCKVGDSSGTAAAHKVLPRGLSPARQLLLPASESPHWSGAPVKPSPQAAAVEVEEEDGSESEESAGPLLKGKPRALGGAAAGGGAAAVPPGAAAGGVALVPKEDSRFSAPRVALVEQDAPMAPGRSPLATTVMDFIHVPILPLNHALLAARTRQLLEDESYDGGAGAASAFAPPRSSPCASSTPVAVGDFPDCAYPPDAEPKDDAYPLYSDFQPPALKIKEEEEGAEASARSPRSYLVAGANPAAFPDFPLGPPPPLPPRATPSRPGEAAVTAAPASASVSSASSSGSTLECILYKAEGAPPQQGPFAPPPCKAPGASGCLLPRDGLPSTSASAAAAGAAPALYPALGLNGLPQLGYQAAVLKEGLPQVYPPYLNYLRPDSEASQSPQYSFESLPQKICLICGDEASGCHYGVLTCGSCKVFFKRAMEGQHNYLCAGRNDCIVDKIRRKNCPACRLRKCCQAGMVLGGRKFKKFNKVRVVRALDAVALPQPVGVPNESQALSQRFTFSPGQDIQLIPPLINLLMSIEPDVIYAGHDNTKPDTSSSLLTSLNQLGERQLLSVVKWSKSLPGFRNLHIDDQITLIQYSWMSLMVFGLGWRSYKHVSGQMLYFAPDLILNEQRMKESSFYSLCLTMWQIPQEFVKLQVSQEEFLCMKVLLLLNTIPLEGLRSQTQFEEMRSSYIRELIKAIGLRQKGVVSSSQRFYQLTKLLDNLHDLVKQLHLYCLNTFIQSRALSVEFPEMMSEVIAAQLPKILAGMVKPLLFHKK

As a reminder, the AC50 is the concentration at which the activity in the assay is half-maximal. On to `CCCCCC(C)OC(=O)COc1ccc(Cl)c2cccnc12` (stereo not given), for which, in experiment [1], the half-maximal activity concentration (AC50) was 4.96 µM (active). Further, the outcome in [2], in [3], in experiment [4] and in [5] was inactive.
Take `C=CC(C)(CCC=C(C)C)OC(C)=O` (stereo not given): the result in experiment [6], in experiment [4] and in [5] was inactive. The AC50 in experiment [2] is 17.1 µM (active); in experiment [3] it was 6.92 µM (active).
In the case of `CN(C)CCOC(c1ccccc1)c1ccccc1`, the figures for the AC50 in experiment [6] and in experiment [9] were 5.8 µM (active) and 4.71 µM (active), respectively. In addition, the result in experiment [7], in [8], in experiment [4], in [5], in experiment [10] and in experiment [11] was inactive. In experiment [12], the result was inactive.
For the compound `C=C(c1ccc(C(=O)O)cc1)c1cc2c(cc1C)C(C)(C)CCC2(C)C`, the call in [2] was inactive.
For `C/C=C/C(=O)C1=C(C)CCCC1(C)C`, the AC50 in experiment [1] was 10.8 µM (active).
Turning to `O=C(CCCN1CCC(O)(c2ccc(Cl)cc2)CC1)c1ccc(F)cc1`, the outcome in [13], in [7] and in experiment [8] was inactive. The values for the AC50 in [6] and in experiment [9] were 2.55 µM (active) and 1.65 µM (active), respectively.
As to `CC(C)c1c(C(=O)Nc2ccccc2)c(-c2ccccc2)c(-c2ccc(F)cc2)n1CC[C@@H](O)C[C@@H](O)CC(=O)O`, in experiment [1], the concentration at half-maximal activity (AC50) is 11.2 µM (active).
In the case of `CCCCC(CC)C(=O)OCCOCCOCCOCCOC(=O)C(CC)CCCC` (stereo not given), in experiment [1], the AC50 is 15.8 µM (active).
Take `CC(C)[C@@H]1CC[C@@H](C)C[C@H]1O`: the results for the AC50 in experiment [14] and in experiment [15] were 13.1 µM (active) and 0.376 µM (active), respectively. For the same compound, the call in [11] was inactive.
On to `CCCCCc1ccc(O)cc1`, for which the AC50 in experiment [1] was 25 µM (active).
With `COc1ccccc1NC(=O)c1cc2ccccc2cc1O`, the outcome in experiment [2] was inactive.
Consider `O=C1Cc2ccccc2N1c1c(Cl)cccc1Cl`, for which the call in [2] and in experiment [3] was inactive.
As for `CN(Cc1cnc2nc(N)nc(N)c2n1)c1ccc(C(=O)N[C@@H](CCC(=O)O)C(=O)O)cc1`, the result in [1], in experiment [14], in experiment [4], in experiment [5], in experiment [10] and in experiment [11] was inactive. Also, the compound was called inactive (in experiment [16]; in experiment [12]; with PGR (gene 5241)).
Consider `CCCCCCOC(=O)c1ccc(O)cc1`, for which the AC50 was 13 µM (active) in [2] and 5.86 µM (active) in [3].
For the compound `O=C(Nc1cccc([N+](=O)[O-])c1)c1cc2ccccc2cc1O`, the result in experiment [2] and in experiment [3] was inactive.
With `Nc1cc(Cl)c(-c2cc(Cl)c(N)cc2Cl)cc1Cl`, the result in experiment [2] was inactive. In addition, in [3], the AC50 is 0.0384 µM (active).
